In PubChem BioAssay (NCI):
Several values for one entry are separate records, joined by “and”; a condition that tells them apart may be missing. Equal entries are not always repeated. This is part of a sample that, as a whole, favours compounds with a hit. Of some 83,000 tested, about 20% had one in any assay.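 How to read the values: 0–100, growth inhibition (40 = 60% inhibited); 0, no net growth; -100 to 0, cell death (-40 = 40% of starting cells died; -100 = all dead).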 Values without a mark were called inactive. Activity calls are given as the source filed them. The calls were made as follows: active = growth percent below 10; inactive = the rest.

Legend:
Test in all cases: NCI-60 one-dose screen, 48 h (100 = growth as untreated, 0 = no growth, -100 = all killed)
T-47D breast = settings: 10 µM unless noted
BT-549 breast = settings: 10 µM unless noted
MDA-MB-435 melanoma = settings: 10 µM unless noted
SW-620 colon = settings: 10 µM unless noted
MCF7 breast = test system: MCF7 breast
HCT-116 colon = settings: 10 µM unless noted
HCC-2998 colon = settings: 10 µM unless noted
KM12 colon = settings: 10 µM unless noted

Row | Structure (SMILES) | growth (T-47D breast) [%] | growth (BT-549 breast) [%] | growth (MDA-MB-435 melanoma) | growth (SW-620 colon) [%] | growth (MCF7 breast; 10 µM unless noted) [%] | growth (HCT-116 colon) | growth (HCC-2998 colon) | growth (KM12 colon) [%] | growth (MCF7 breast; 10 µM) [%] | growth (MCF7 breast; 100 µM)
1 | C=CCC(O)C=C (stereo unspecified) | 95.6 | 104 | 111% | 104 | 98.2 | 105% | 113% | 102 |  | 
2 | NNC(=O)N/N=C1\C(=O)N(c2nccs2)C(=O)C(=O)C1c1nc2ccccc2s1 (stereo unspecified) | 77.1 | 99.1 | 109% | 96.1 | 98.5 | 88.7% | 93.2% | 100 |  | 
3 | Oc1cc(O)c2c(c1)O[C@H](c1ccc(O)c(O)c1)[C@@H](O)C2 | 104 | 100 | 104% | 106 | 104 | 109% | 108% |  |  | 
4 | C=C1C(=O)C2CCC1C2 (stereo unspecified) | 98.7 | 93 | 105% | 101 | 109 | 105% | 97% | 96.5 |  | 
5 | CC(C)(C)[Si](C)(C)OCC1OC(n2cnc3c(N)ncnc32)CC1OS(C)(=O)=O (stereo unspecified) | 97.8 | 107 | 112% | 98.1 | 105 | 102% | 103% | 95.7 |  | 
6 | Cc1ccc(N2C(=O)c3cccc4c(N)c(S(=O)(=O)O)cc(c34)C2=O)cc1 | 112 | 131 | 115% | 109 | 110 | 102% | 104% |  |  | 
7 | CC(C)(C)CC1(C)NC(=O)NC1=O (stereo unspecified) | 108 | 119 | 114% | 103 | 100 | 101% | 113% |  |  | 
8 | C=CC(C)(C)n1cc(C2=C(O)C(=O)C(c3cn(C(C)(C)C=C)c4ccccc34)=C(O)C2=O)c2ccccc21 | 85.9 | 96.3 | 103% | 105 |  | 97.4% |  | 99.9 | 96.1 | -81.2% (active) and -91.7% (active)
9 | Cc1onc(-c2ccccc2Cl)c1C(=O)Cl | 99.5 | 117 | 95.3% | 103 | 89 | 105% | 102% |  |  | 
10 | CC(=O)OC/C(C)=C\CC(C)COC(C)=O (stereo unspecified) | 104 | 102 | 94.9% | 97.6 | 90.2 | 95.1% | 103% |  |  | 
11 | O=Cc1ccc(O)c(O)c1 | 83.2 | 101 | 102% | 113 | 96.5 | 98.5% | 93.3% |  |  | 
12 | CCC(=O)C1C(=O)c2ccccc2C1=O | 113 | 103 | 104% | 113 | 105 | 107% | 106% | 105 |  | 
13 | COc1ccc(C2CCCCC2=O)cc1 (stereo unspecified) | 100 | 111 | 103% | 104 | 103 | 106% | 107% |  |  | 
14 | Cc1cc2c(C(C)C)c(O)c(O)c(C=Nc3ccccc3[N+](=O)[O-])c2c(O)c1-c1c(C)cc2c(C(C)C)c(O)c(O)c(C=Nc3ccccc3[N+](=O)[O-])c2c1O | 83.1 | 94 | 109% | 96.3 | 91.2 | 73.7% | 79.5% |  |  | 
15 | CCCCOC(=O)c1ccc(NC(=O)CCl)cc1 | 47.2 | 47.5 | 75.9% | 25.8 | 22.8 | 4.07% (active) | 101% | 84.7 |  | 
16 | CC(=O)NC(CCC(=O)c1ccccc1)C(=O)O (stereo unspecified) | 83.3 | 76.9 | 99.2% | 100 | 89.4 | 80.2% | 108% |  |  | 
17 | CC1CC(C)S(=O)(=O)C1 (stereo unspecified) | 109 | 103 | 106% | 108 | 102 | 114% | 99% |  |  | 
18 | COc1cc(C(=O)N2CCN(c3ccccc3)CC2)c2ccccc2n1 | 51.1 | 12.7 | -24.2% (active) | 25.2 | 15.8 | 8.75% (active) | -20.3% (active) |  |  | 
19 | Cc1ccc(C)c(CCO)c1 | 103 | 94.3 | 107% | 98.3 | 112 | 107% | 103% |  |  | 

Row | Structure (SMILES) | growth (T-47D breast) [%] | growth (BT-549 breast) [%] | growth (MDA-MB-435 melanoma) | growth (SW-620 colon) [%] | growth (MCF7 breast; 10 µM unless noted) [%] | growth (HCT-116 colon) | growth (HCC-2998 colon) | growth (KM12 colon) [%] | growth (MCF7 breast; 10 µM) [%] | growth (MCF7 breast; 100 µM)
20 | C=CCc1cc(OC)c(O)c(OC)c1 | 83.7 | 106 | 108% | 114 | 96.9 | 92.6% | 102% |  |  | 
21 | CCOC(=O)c1ccc(C(C)(C)C)cc1 | 105 | 109 | 108% | 107 | 104 | 102% | 100% | 105 |  | 
22 | CCOC(=O)/C(C)=C\c1ccc(OC)c(OC)c1 | 90.2 | 89 | 102% | 106 | 101 | 94.2% | 103% | 102 |  | 
23 | OCc1cccnc1 | 106 | 106 | 97.2% | 102 | 94 | 107% | 107% |  |  | 
24 | CC1(C)CCC(C)(C)NC(=S)N1 | 98.5 | 105 | 111% | 111 | 103 | 98.9% | 109% | 99.1 |  | 
25 | OC(CBr)CCBr (stereo unspecified) | 93.6 | 124 | 97.2% | 104 | 86.6 | 104% | 111% |  |  | 
26 | Cc1cccc2ccccc12 | 109 | 99.6 | 104% | 102 | 84.1 | 95.8% | 99.8% |  |  | 
27 | Cn1c(=O)c2[nH]c(CC(=O)O)nc2n(C)c1=O | 102 | 107 | 112% | 108 | 101 | 104% | 101% |  |  | 
28 | CCNC(=O)Oc1ccc[nH]c1=O | 86.1 | 110 | 103% | 105 | 91.5 | 108% | 106% | 104 |  | 
29 | Cc1ccc(Cc2ccc(C)cc2)cc1 | 101 | 91.2 | 97.5% | 102 | 99.4 | 107% | 100% | 99.4 |  | 
30 | CN(C(=S)S(=O)(=O)C12CC3CC(CC(C3)C1)C2)c1ccccc1 | 87.1 | 123 | 98.8% | 69.7 | 99.4 | 93.5% | 104% | 109 |  | 
31 | OC1Cc2ccccc2C1 | 102 | 97.4 | 102% | 96.7 | 86.2 | 97.9% | 94.8% |  |  | 
32 | O=[N+]([O-])c1ccc2[nH]c(=S)n(/C=C(/c3ccc(Cl)cc3Cl)S(=O)(=O)Cc3ccc(Cl)cc3Cl)c2c1 | 90.2 | 93.9 | 103% | 114 | 87.8 | 82.8% | 105% |  |  | 
33 | OCCNc1ccccc1 | 98.7 | 97.4 | 107% | 108 | 97.1 | 89.9% | 105% |  |  | 
34 | Cc1ccc(NC(=S)N2CCOCC2)cc1C | 92.1 | 102 | 83.2% | 109 | 104 | 89.5% | 109% |  |  | 
35 | CC(=O)OC(C)c1cccc(C#N)c1 (stereo unspecified) | 99.1 | 109 | 113% | 98.2 | 101 | 100% | 107% | 104 |  | 
36 | CCCCc1ccc2nc(NC(=O)OC)[nH]c2c1 | 76.8 | 31.1 | 0.507% (active) | 14.4 | 12.8 | 7.36% (active) | -43.3% (active) |  |  | 
37 | CCNc1ccc2ccccc2c1N=Nc1ccc(N=Nc2ccccc2)cc1 | 84.7 | 120 | 110% | 99.8 | 85.2 | 72% | 110% |  |  | 
38 | CCOP(=O)(NC(c1ccccc1)c1ccccc1)OCC | 90.4 | 105 | 110% | 103 | 92.7 | 93.8% | 110% | 114 |  | 
